Results on 31 compounds are retold here after PubChem BioAssay AID779 (Sanford-Burnham Center for Chemical Genomics, 2007).

Unmarked numbers belong to inactive results. How the calls were made is not given here. Some results are limits rather than exact numbers.

The test in a line: PLAP enzyme activity inhibition – biochemical, colorimetric, counter-screen, dose response (AID 779). Conditions: colorimetric OD read-out. For orientation: The purpose of a counterscreen is to sort out artefacts and off-target activity.
Usually IC50 stands for the point on the concentration scale where inhibition reaches its midpoint. As for `O=C(c1ccc2c(=O)n(Cc3ccc4c(c3)OCO4)c(=S)[nH]c2c1)N1CCCCC1`, the IC50 was above 50 µM.
On to `Oc1ccc(-c2cn3c(n2)SCC3)cc1O`, for which the IC50 is above 50 µM.
As for `O=C1CCCC2=C1C(c1ccco1)Nc1ccc3ccccc3c12` (stereo unspecified), the figure is above 50 µM; as for `Cc1ccccc1C(=O)c1cccn1CC(=O)NCC1CCCO1` (stereo unspecified), above 50 µM.
As for `CCOC(=O)c1c(NC(C)=O)sc2c1CCC(C=O)=C2Sc1ccccc1`, the figure is above 50 µM; as for `Cc1ccc(-n2c(C)nc3oc4ccccc4c(=O)c3c2=O)cc1`, above 50 µM.
As for `O=C(O)c1ccc(CN(c2ccccn2)S(=O)(=O)c2ccccc2)cc1`, the figure is above 50 µM; as for `N#CC(c1nc2ccccc2nc1N1CCCC1)S(=O)(=O)c1cccs1` (stereo unspecified), above 50 µM.
For `CCSc1nnc(NC(=O)C(C(F)(F)F)C(F)(F)F)s1`, the IC50 is above 50 µM.
As for `Oc1c(C=C2N=c3ccccc3=N2)sc(=S)n1-c1ccc(F)cc1`, the figure is above 50 µM.
As to `CCC(C)N1C(=O)/C(=C/c2c(NCCCOC(C)C)nc3c(C)cccn3c2=O)SC1=S` (stereo unspecified), the IC50 is above 50 µM.
In the case of `Cn1cc([N+](=O)[O-])c(C(=O)Nc2ccc3c(c2)OCCO3)n1`, the IC50 is above 50 µM.
For the compound `Cc1ccc2cc(C=C(C#N)C#N)c(N3CCCCC3)nc2c1`, the IC50 was above 50 µM.
As for `O=C(NCc1ccccc1)c1ccc2nc(-c3ccco3)c(-c3ccco3)nc2c1`, the figure is above 50 µM; as for `C=CCn1c(=O)/c(=C/c2cc(OC)c(OC)c(OC)c2)s/c1=C(/C#N)c1nc2ccccc2n1C`, above 50 µM.
As for `CC1Cc2ccccc2N1Cc1nc2cc(C(F)(F)F)ccc2c(=O)[nH]1` (stereo unspecified), the figure is above 50 µM.
The value for `O=[N+]([O-])c1ccc(N2N=C(c3ccco3)CC2c2ccccc2)cc1` (stereo unspecified) was above 50 µM.
`CCOC(=O)C(C(=O)OCC)c1cc(Br)c2noc3c2c1C(=O)c1ccccc1-3`: the IC50 is above 50 µM.
As for `CCn1c2ccc(Cl)cc2c2nc3ccccc3nc21`, the figure is above 50 µM; as for `Cc1c(NC(=S)N/N=C/c2cccc(O)c2)c(=O)n(-c2ccccc2)n1C`, above 50 µM; as for `CCn1c(SCc2nc(-c3ccccc3)no2)nnc1-c1cccs1`, above 50 µM.
The value for `COc1ccc(S(=O)(=O)Nc2cc(Sc3ncn[nH]3)c(O)c3ccccc23)cc1` was above 50 µM.
The value for `CC1CCCN(c2nc3ccccc3nc2C(C#N)C(=O)OC2CCCCC2)C1` (stereo unspecified) was above 50 µM; that for `C=CCOC(=O)c1cc(-c2ccc(/C=C3\C(=O)NC(=O)C(C#N)=C3C)o2)ccc1Cl` was above 50 µM; that for `Oc1c(N=Nc2ccccn2)ccc2ccccc12` was above 50 µM.
On to `COc1cc(/C=C2\SC(=S)N(Nc3ncc(C(F)(F)F)cc3Cl)C2=O)cc(OC)c1OC`, for which the IC50 is above 50 µM.
As to `COc1cccc(C2(CSc3nnc(-c4cc(OC)c(OC)c(OC)c4)o3)OCCO2)c1`, the IC50 is above 50 µM.
Turning to `CCOC(=O)c1cc(-c2ccc(/C=C3/C(=O)NC(=O)C(C#N)=C3C)o2)ccc1Cl`, the IC50 is above 50 µM.
In the case of `O=C(NCCc1ccccc1)c1ccc2nc(-c3ccco3)c(-c3ccco3)nc2c1`, the IC50 was above 50 µM.
As for `CCSc1nnc(-c2sc3nnc(-c4ccccc4)c(-c4ccccc4)c3c2N)o1`, the figure is above 50 µM.
As for `CCCCn1nc(-c2ccccc2)c2nc3ccccc3nc21`, the figure is above 50 µM.
